Values joined by “and” are separate entries in the source; they are usually repeats but may differ in a detail not shown here. Equal values may be shown once. Active and inactive are the calls of the source. How the source made its calls: active means hit-call score of the fitted dose curve at least 0.9, where 1 is the maximum; inactive means score below 0.9.

As a reminder, the AC50 is the concentration giving half of the maximal activity seen.

Read-out in this assay: Epidermal growth factor receptor (EGFR), EGFR (gene 1956)
Put plainly: BSK_BE3C_EGFR: BioMAP Diversity Plus: BE3C Assay for Epidermal growth factor receptor (EGFR) Biomarker Activity (AID 2284281). To be noted: primary human bronchial epithelial cells. The procedure:
BSK_BE3C is a cell-based, multiplexed-readout assay that uses bronchial epithelial cell, a human lung primary cell, with measurements taken at 24 hours after chemical dosing in a 96-well plate.BSK_BE3C_EGFR is an assay component measured in the BSK_BE3C assay. It measures EGFR antibody related to regulation of gene expression using ELISA technology.Data from the assay component BSK_BE3C_EGFR was analyzed at the endpoint, BSK_BE3C_EGFR, in the positive analysis fitting direction relative to DMSO as the negative control and baseline of activity. Using a type of binding reporter, gain or loss-of-signal activity can be used to understand protein changes. To generalize the intended target to other relatable targets, this assay endpoint is annotated to the 'kinase' intended target family, where the subfamily is 'receptor tyrosine kinase'.
The levels of cell surface (or secreted, indicated by the prefix "s") biomarker endpoints were measured by ELISA. Overt cytotoxicity to cells in confluent adherent cultures (all systems other than the BT system) was assessed by measuring total protein levels using sulforhodamine B (SRB) staining in parallel cultures at the time of biomarker measurements, indicated as SRB endpoints. For proliferation assays for adherent cell types, individual cell types are cultured at sub-confluence and relative cell numbers quantified by SRB staining at time points optimized for each system (48 h: 3C and CASM3C systems; 72 h: BT and HDF3CGF systems; 96 h: SAg system). SRB was performed by staining cells with 0.1% SRB after fixation with 10% TCA and reading wells at 560 nm.Viability and proliferation of PBMC (T cells) was quantified by Alamar Blue reduction for the SAg and BT systems. For PBMC viability (referred to as PBMC Cytotoxicity within the assay endpoint names), cells were plated (75,000/well in a 96-well plate) and then chemical samples added for 1 h before addition of activators, SEB and TSST-1 (20 ng/mL final concentration each). Cells were incubated for 90 h. Then, Alamar Blue (20 uL/well) (Invitrogen, Cat DAL1100) was added for 6 h, and the plates were read with a fluorescence microplate reader at 546/580 nm (excitation/emission). For PBMC proliferation, cells were plated and activated as above but incubated for only 16 h prior to addition of Alamar Blue. Plates were read after 6 h.
Consider `O=C(O)C(F)(F)C(F)(F)C(F)(F)C(F)(F)C(F)(F)C(F)(F)C(F)(F)C(F)F`, for which the outcome was inactive.
Same read-out and setting: for `OCC(F)(OC(F)(F)C(F)(OC(F)(F)C(F)(F)C(F)(F)F)C(F)(F)F)C(F)(F)F` (stereo not drawn) the value was “inactive”; for `C=C(F)C(=O)OC(C(F)(F)F)C(F)(F)F`, “inactive”; for `CCn1cc(C(=O)O)c(=O)c2ccc(C)nc21`, “inactive”.
Still for that read-out and setting: the value for `CC(C)CCCC(C)(C)O` was “inactive”.
As to `O=C(O)C(F)(F)OC(F)(F)C(F)(F)OC(F)(F)C(F)(F)C(F)(F)C(F)(F)F`, the AC50 is 35 µM (active) and 17.7 µM (active).
For the compound `CCCCN(CCO)CCO`, the outcome was inactive.
The same measure, in the same setting: for `CC(=O)c1ccc(C)cc1` the value was “inactive”.
On the same count and under the same terms, the value for `CCCO[Si](OCCC)(OCCC)OCCC` was “inactive”; that for `O=S(=O)(O)C(F)(F)C(F)(F)OC(F)(F)C(F)(F)F` was “inactive”; that for `C=C(C)C(=O)OCCC(F)(F)C(F)(F)C(F)(F)C(F)(F)C(F)(F)C(F)(F)C(F)(F)C(F)(F)F` was “inactive”.
Same read-out and setting: the value for `c1ccc(OCCOc2ccccc2)cc1` was “inactive”; that for `CC(C)(CO)CO` was “inactive”.

Source of the values: PubChem BioAssay (EPA / NIEHS).
